According to the supplement of paper PMC6897291:

Tested on: U-2932
Experiment: growth inhibition by drug alone (1 - RLU/untreated control) (fraction); higher = stronger inhibition
Settings: 177Lu-lilotomab satetraxetan 0 ug/ml
Protocol: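 U-2932 ABC-DLBCL cells were pretreated or not for 18 h with 1 ug/ml 177Lu-lilotomab satetraxetan (600 MBq/mg), washed and seeded (3000 cells/well) on 384-well plates pre-printed with the Selleck Cambridge Cancer Compound library. Viability was read by RealTime-Glo luminescence on days 3-6 after seeding. Effect = 1 - RLU/mean RLU of the 48 untreated no-drug control wells per plate; Bliss score = (M-E)/(1-Fa), with E the expected Bliss-additive effect.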

Q: Which results are given for `CS(=O)(=O)N1CCN(Cc2cc3nc(-c4cccc5[nH]ncc45)nc(N4CCOCC4)c3s2)CC1`?
A: growth inhibition by drug alone (10 nM, time (day): 3): -0.0712; growth inhibition by drug alone (10 nM, time (day): 4): -0.0515; growth inhibition by drug alone (10 nM, time (day): 5): -0.0456; growth inhibition by drug alone (10 nM, time (day): 6): 0.0469; growth inhibition by drug alone (1000 nM, time (day): 3): 0.69; growth inhibition by drug alone (1000 nM, time (day): 4): 0.786; growth inhibition by drug alone (1000 nM, time (day): 5): 0.802; growth inhibition by drug alone (1000 nM, time (day): 6): 0.82

Q: `FC(F)c1nc2ccccc2n1-c1nc(N2CCOCC2)nc(N2CCOCC2)n1` was tested. Which “growth inhibition by drug alone” value (10 nM, time (day): 3) did it give?
A: 0.143

Q: And the “growth inhibition by drug alone” value (10 nM, time (day): 4)?
A: 0.0834

Q: And the “growth inhibition by drug alone” value (10 nM, time (day): 5)?
A: 0.0466

Q: And the “growth inhibition by drug alone” value (10 nM, time (day): 6)?
A: 0.0263

Q: What about the “growth inhibition by drug alone” value (1000 nM, time (day): 3) of the same compound?
A: 0.437

Q: What about the “growth inhibition by drug alone” value (1000 nM, time (day): 4) of the same compound?
A: 0.399

Q: And the “growth inhibition by drug alone” value (1000 nM, time (day): 5)?
A: 0.349

Q: What about the “growth inhibition by drug alone” value (1000 nM, time (day): 6) of the same compound?
A: 0.367

Q: With `COc1cc2nccc(Oc3ccc(NC(=O)C4(C(=O)Nc5ccc(F)cc5)CC4)cc3)c2cc1OC` [XL-184 free base (Cabozantinib)] as the compound, how does the “growth inhibition by drug alone” value (10 nM, time (day): 3) read?
A: 0.15

Q: What about the “growth inhibition by drug alone” value (10 nM, time (day): 4) of the same compound?
A: 0.0841

Q: What about the “growth inhibition by drug alone” value (10 nM, time (day): 5) of the same compound?
A: -0.102

Q: And the “growth inhibition by drug alone” value (10 nM, time (day): 6)?
A: -0.0896

Q: What about the “growth inhibition by drug alone” value (1000 nM, time (day): 3) of the same compound?
A: 0.0853

Q: What about the “growth inhibition by drug alone” value (1000 nM, time (day): 4) of the same compound?
A: 0.105

Q: And the “growth inhibition by drug alone” value (1000 nM, time (day): 5)?
A: 0.037

Q: And the “growth inhibition by drug alone” value (1000 nM, time (day): 6)?
A: -0.036

Q: With `CC1=C(/C=C/C(C)=C/C=C/C(C)=C/C(=O)Nc2ccc(O)cc2)C(C)(C)CCC1` [Fenretinide] as the compound, how does the “growth inhibition by drug alone” value (10 nM, time (day): 3) read?
A: 0.0635

Q: And the “growth inhibition by drug alone” value (10 nM, time (day): 4)?
A: 0.0202

Q: What about the “growth inhibition by drug alone” value (10 nM, time (day): 5) of the same compound?
A: -0.0163

Q: What about the “growth inhibition by drug alone” value (10 nM, time (day): 6) of the same compound?
A: -0.136

Q: And the “growth inhibition by drug alone” value (1000 nM, time (day): 3)?
A: 0.757

Q: What about the “growth inhibition by drug alone” value (1000 nM, time (day): 4) of the same compound?
A: 0.403

Q: And the “growth inhibition by drug alone” value (1000 nM, time (day): 5)?
A: 0.216

Q: What about the “growth inhibition by drug alone” value (1000 nM, time (day): 6) of the same compound?
A: 0.00716

Q: For `c1ccc2c(CCNc3ccc(Nc4ccncc4)cc3)c[nH]c2c1`, which “growth inhibition by drug alone” value (10 nM, time (day): 3) is on record?
A: 0.0584

Q: And the “growth inhibition by drug alone” value (10 nM, time (day): 4)?
A: 0.057

Q: What about the “growth inhibition by drug alone” value (10 nM, time (day): 5) of the same compound?
A: 0.0439

Q: And the “growth inhibition by drug alone” value (10 nM, time (day): 6)?
A: -0.174

Q: And the “growth inhibition by drug alone” value (1000 nM, time (day): 3)?
A: 0.0747

Q: What about the “growth inhibition by drug alone” value (1000 nM, time (day): 4) of the same compound?
A: 0.114

Q: And the “growth inhibition by drug alone” value (1000 nM, time (day): 5)?
A: 0.115

Q: And the “growth inhibition by drug alone” value (1000 nM, time (day): 6)?
A: -0.0134
